Measurements: publication PMC5540273 (PLoS ONE, 2017)

Key:
Conditions in all cases: concentration: 1 μM, replicates: in singlicate; n = 1
[1] = test system: CSNK1G1
[2] = test system: CSNK1G2
[3] = test system: CSNK1G3
[4] = test system: CSNK2A1
[5] = test system: CSNK2A2
[6] = test system: T1, CTK
T1 construct: gene MATK

[7] = test system: DAPK1
[8] = test system: DAPK2
[9] = test system: DAPK3
[10] = test system: T2, DCAMKL1
T2 construct: gene DCLK1

[11] = test system: T3, DCAMKL2
T3 construct: gene DCLK2

[12] = test system: T4, DCAMKL3
T4 construct: gene DCLK3

[13] = test system: DDR1
[14] = test system: DDR2
[15] = test system: T5, DLK
T5 construct: gene MAP3K12

[16] = test system: T6, DMPK2
T6 construct: gene CDC42BPG

[17] = test system: DMPK
[18] = test system: T7, DRAK1
T7 construct: gene STK17A

[19] = test system: T8, DRAK2
T8 construct: gene STK17B

[20] = test system: DYRK1A
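Further: KINOMEscan kinase panel screen.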

Row | Compound | %Inh [1] | %Inh [2] | %Inh [3] | %Inh [4] | %Inh [5] | %Inh [6] | %Inh [7] | %Inh [8] | %Inh [9] | %Inh [10] | %Inh [11] | %Inh [12] | %Inh [13] | %Inh [14] | %Inh [15] | %Inh [16] | %Inh [17] | %Inh [18] | %Inh [19] | %Inh [20]
1 | Cl.Cl.NCC(C(=O)Nc1cc(Br)c(-c2ccnc3[nH]ccc23)s1)c1ccccc1 (centres unmarked) [GSK1269851] | 0% | 4% | 35% | 79% | 73% | 7% | 0% | 0% | 15% | 9% | 3% | 0% | 0% | 0% | 4% | 0% | 27% | 98.8% | 0% | 50%
2 | O=C(Nc1n[nH]c2cc(-c3ccoc3)ccc12)C1CC1 [SB-738481] | 0% | 0% | 12% | 35% | 66% | 25% | 6% | 0% | 0% | 2% | 0% | 0% | 0% | 5% | 0% | 24% | 0% | 24% | 0% | 61%
3 | C[C@@H]1CC[C@@H](C(=O)Nc2ccccc2)CN1c1cc(-c2ccc3c(N)n[nH]c3c2)nc(N)n1 [GSK2286062] | 13% | 8% | 14% | 54% | 7% | 0% | 0% | 23% | 20% | 7% | 17% | 0% | 1% | 22% | 17% | 0% | 0% | 18% | 0% | 3%
4 | CCc1ccc(-c2ccc3c(c2)-c2c(cnn2C)S(=O)(=O)N3C)cc1 | 0% | 2% | 0% | 0% | 10% | 26% | 1% | 0% | 5% | 0% | 0% | 0% | 0% | 2% | 0% | 0% | 0% | 0% | 0% | 0%
5 | Nc1ncnc2c1nc(-c1ccccc1)n2-c1ccccc1 [SKF-97293] | 4% | 14% | 7% | 0% | 13% | 42% | 0% | 0% | 17% | 0% | 0% | 3% | 6% | 41% | 23% | 0% | 6% | 0% | 0% | 6%
6 | FC(F)(F)c1ccc(/C=C/c2cncnc2Nc2ccc3[nH]c(Cc4ccccc4)nc3c2)cc1 [GW709199] | 2% | 0% | 4% | 0% | 0% | 0% | 0% | 0% | 11% | 9% | 7% | 21% | 0% | 36% | 0% | 0% | 0% | 0% | 7% | 0%
7 | O=C(Nc1cccc(-c2nn3ccccc3c2-c2ccnc(Nc3cccc(C(F)(F)F)c3)n2)c1)c1c(F)cccc1F [GSK292658] | 0% | 0% | 8% | 7% | 2% | 14% | 0% | 0% | 0% | 49% | 0% | 0% | 99.3% | 50% | 2% | 49% | 0% | 0% | 0% | 9%
8 | Cc1cccc(Nc2nc(N[C@H]3CCNC3)ncc2C(N)=O)c1.Cl [GSK2197149] | 14% | 11% | 15% | 52% | 0% | 13% | 69% | 51% | 22% | 16% | 30% | 0% | 0% | 0% | 35% | 4% | 0% | 53% | 22% | 24%
9 | O=C(NC1CCN(c2ccnc(Nc3ccc(F)cc3)n2)C1)c1cc2ccccc2s1 (centres unmarked) [GSK1379716] | 20% | 0% | 24% | 0% | 12% | 0% | 19% | 15% | 5% | 18% | 9% | 7% | 0% | 32% | 32% | 0% | 0% | 7% | 0% | 7%
10 | CCn1c(-c2nonc2N)nc2c(C#CC(C)(C)O)nc(OC[C@H](N)c3ccccc3)cc21 [GSK943949] | 0% | 0% | 17% | 0% | 30% | 11% | 0% | 3% | 18% | 12% | 0% | 19% | 4% | 12% | 0% | 0% | 0% | 13% | 19% | 4%
